Compounds with a hit are over-represented: about 2.8% of the library has one in this group of screens.
GLP-1R inv ag: qHTS of GLP-1 Receptor Inverse Agonists (Inhibition Mode) | Glucagon-like peptide 1 receptor (Homo sapiens), P43220 | HEK293 GLP-1R CRE-luciferase, luminescence, 24 h; GLP-1R form is constitutively active | Potency, µM (titrated, usually from 38.3 µM), without a hit: at the highest dose activity change, negative = inhibition, hits mostly inhibitors | 410,000 compounds, 1.6% hits; also: potency is read from the fitted curve at half-maximal effect; % is scaled to controls: 0 for no effect and ±100 for the full control effect; nearly all actives have a fitted effect of over 55% in size
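Readout was luciferase luminescence, measured 12 min after detection reagent at room temperature. Beforehand, GLP-1R reporter HEK293 cells had sat 12 h, then received compounds for 24 hr at 37 deg C.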
KCNH2 3.1 block: qHTS for Inhibitors of KCHN2 3.1: Mutant qHTS; activity change, % (tested at about 1.8 µM); Potassium voltage-gated channel subfamily H member 2, brain isoform KCNH2 3.1 (human); AID 720553, 2013; U2OS KCNH2 3.1, thallium flux FluxOr; active compounds read low; 340,000 compounds, 0.95% hits;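 active = maximum activity change below -70%; inconclusive = maximum activity change from -70% to -50%; inactive = maximum activity change above -50%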;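 also: thallium influx rate constant from kinetic fluorescence after stimulation buffer; % is scaled to controls: 0 for no effect and ±100 for the full control effect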
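Thallium flux via FluxOr fluorescence (Red40 quencher, 45 min loading) in U2OS cells virally expressing the KCNH2 3.1 isoform (1.77 x 10^8 /mL virus, overnight at 37 C). Rate constants from 2-min kinetic reads post-stimulation, normalised to positive and negative controls.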
HEK293 tox: qHTS of GLP-1 Receptor Inverse Agonists: Cytotox Screen; HEK293 cAMP-luciferase reporter cells, luminescence, 24 h; Potency, µM (doses to about 38.3 µM), for inactives: top-dose activity change, negative = inhibition, most hits filed as inhibitors; 410,000 compounds, 0.13% hits; AID 624418, 2012;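 also: loss of luciferase light is scored as toxicity; potency is read from the fitted curve at half-maximal effect; % is scaled to controls: 0 for no effect and ±100 for the full control effect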
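To flag toxic compounds, the library was rerun on cells for 24 hr at 37 deg C and 5% CO2. Viability-linked luminescence was captured 12 min after adding luciferase detection reagent.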
GLS inhibitor: qHTS for Inhibitors of Glutaminase (GLS) | Glutaminase kidney isoform, mitochondrial (Homo sapiens), O94925 | GLS enzymatic activity, qHTS titration | Potency, µM (doses to about 45.5 µM), without a hit: at the highest dose activity change, negative = inhibition, usual class: inhibitors | 410,000 compounds, 0.21% hits | AID 624170, 2012; also: potency is read from the fitted curve at half-maximal effect; % is scaled to controls: 0 for no effect and ±100 for the full control effect
Target sequence (O94925 whole entry, looked up, canonical isoform): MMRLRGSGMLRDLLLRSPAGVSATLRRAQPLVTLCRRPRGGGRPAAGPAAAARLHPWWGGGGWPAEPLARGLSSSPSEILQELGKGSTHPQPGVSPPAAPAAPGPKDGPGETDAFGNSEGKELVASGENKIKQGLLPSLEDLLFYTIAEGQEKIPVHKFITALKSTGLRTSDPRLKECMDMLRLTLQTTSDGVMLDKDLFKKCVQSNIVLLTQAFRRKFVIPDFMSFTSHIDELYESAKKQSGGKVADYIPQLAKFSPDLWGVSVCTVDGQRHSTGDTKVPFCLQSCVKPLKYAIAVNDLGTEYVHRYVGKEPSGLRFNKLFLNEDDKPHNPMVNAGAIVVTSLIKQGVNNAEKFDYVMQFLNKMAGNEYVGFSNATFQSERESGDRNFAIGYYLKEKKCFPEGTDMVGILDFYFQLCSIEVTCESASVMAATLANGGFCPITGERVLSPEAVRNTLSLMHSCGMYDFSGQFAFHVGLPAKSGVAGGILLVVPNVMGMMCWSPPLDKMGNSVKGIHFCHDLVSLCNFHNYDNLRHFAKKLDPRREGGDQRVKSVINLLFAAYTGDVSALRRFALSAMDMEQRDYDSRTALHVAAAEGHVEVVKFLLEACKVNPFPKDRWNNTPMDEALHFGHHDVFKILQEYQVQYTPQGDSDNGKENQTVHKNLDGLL
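hKGA; 45 mM KH2PO4 pH 8.2 + 0.02% Tween-20; cpd via pin tool; 1 mM Gln soln; GluOx/HRP/Amplex Red; RT 30 min; fluor. t0 & final.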
hERG WT inh: qHTS for Inhibitors of KCHN2 3.1: Wildtype qHTS; Voltage-gated inwardly rectifying potassium channel KCNH2 (Homo sapiens), Q12809; U2OS, BacMam KCNH2, thallium flux FluxOr; active compounds read low; activity change, % at 1.84 µM; 340,000 compounds, 0.37% hits;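 active = maximum activity change below -70%; inconclusive = maximum activity change between -70% and -50%; inactive = maximum activity change above -50%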; also: % is scaled to controls: 0 for no effect and ±100 for the full control effect
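U2OS cells transduced with wild-type KCNH2 virus are loaded with FluxOr dye for 45 min, and thallium flux is measured in kinetic reads before and after stimulation buffer. Rate constants are normalized to DMSO controls.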
GLP-1R agonist: qHTS of GLP-1 Receptor Agonists; Glucagon-like peptide 1 receptor (Homo sapiens), P43220; HEK293 GLP-1R CRE-luciferase, luminescence, 4-6 h; cells express a hypersensitive GLP-1R form; Potency, µM (doses to about 45.6 µM), for inactives: top-dose activation, usual class: activators; 380,000 compounds, 0.007% hits; also: potency is read from the fitted curve at half-maximal effect; % of control where 0% means no effect
Numbers without * were called inactive; u = inconclusive; x = not tested or not shown; [ ] = another dose, or the depositor's remark. Unless noted, calls follow the shape of the dose curve; as a rule, active = well fitted curve in the direction sought with a large enough effect; inconclusive = small, poorly fitted or top-dose-only effect, or another doubt; inactive = no such curve, though single readings can be large; an effect the other way counts as inactive or inconclusive.

SMILES | GLP-1R inv ag | KCNH2 3.1 block | HEK293 tox | GLS inhibitor | hERG WT inh | GLP-1R agonist
O=C(NCCc1ccccc1)c1ccc2c(c1)nc1n2CCOC1 | 8.91µM* | x | 14.8% | 9.4% | x | x
Cc1cc(OCCCCCNCCO)cc(C)c1Cl | -5.4% | -40.5 | u | 0.8% | 0.4 | -1.5%
Cc1ccc(C)c(Nc2nc3c(S(=O)(=O)c4ccccc4)nnn3c3ccccc23)c1 | 16.3% | -71.6* | 55.6% | 3.9% | -1.5 | 1.2%
COc1ccc(OCCCC(=O)Nc2cc(S(=O)(=O)N3CCCCC3)ccc2C)cc1 | 5.62µM* | 1.6 | 2.2% | 3.5% | 1.3 | -5.2%
Cc1cc(C)c(C#N)c(SCC(=O)NC(C)(C)C)n1 | 11.2% | -84.1* | 3.2% | 0.9% | -13.3 | -1.1%
CCOC(=O)c1c(CSc2ccc(CC)cc2)oc2ccc(O)c(CN(C)C)c12 | 2.51µM* | u | u | -4.8% | 38.7 | 18.4%
Cc1ccc(C)c(-n2cc(CNCCCn3cccn3)c(-c3ccccc3)n2)c1 | 11.2µM* | 7.2 | 0.6% | -6.0% | 10.3 | -0.3%
O=C(NCCc1ccc(F)cc1)C(=O)NCC(c1ccc2c(c1)OCO2)N1CCOCC1 (configuration not stated) | 0.4% | x | 2.2% | 3.6% | x | x
CCOc1ccc(CN2CCN(CCCn3cccn3)CC2CCO)cc1 (configuration not stated) | -3.5% | -5.4 | 13.6% | 6.9% | -25.5 | -6.1%
CCc1ccc(C(O)(CNCc2ccccc2)c2ccccc2)cc1 (configuration not stated) | 11.2µM* | -33.3 | -16.6% | -0.8% | 5.7 | -4.8%
NC(=O)C(c1ccc(Br)cc1)c1ccc(C(=O)c2ccccc2)cc1 (configuration not stated) | 11.2µM* | -21.9 | -6.1% | -5.4% | -5.8 | 7.9%
Cc1onc(-c2ccc(Cl)cc2)c1-c1ccnc(SCC(=O)Nc2cc(Cl)cc(Cl)c2)n1 | 3.55µM* | 11.1 | -17.6% | 9.1% | -0.9 | 1.6%
COCCn1c(C)cc(C(=O)CN2C(=O)NC3(CCCCCC3)C2=O)c1C | -4.4% | -19.5 | -5.0% | 0.6% | 3.8 | 7.6%
COc1cccc(OCC(=O)NC2CCS(=O)(=O)C2)c1 (configuration not stated) | 6.5% | 0.6 | -4.3% | -10.2% | -0.6 | 6.4%
N#C/C(=C\c1ccccc1)c1nc(-c2cc3c(ccc4ccccc43)oc2=O)cs1 | 13.8% | x | 11.3% | -10.4% | x | x
CC(=O)c1cccc(N(C(=O)c2ccco2)C(C(=O)NC2CCCC2)c2ccncc2)c1 (configuration not stated) | 3.3% | -9.4 | 2.3% | 7.4% | -114.8* | 0.4%
COC(=O)CN1C(=O)[C@H]2[C@@H](c3ccc(C)o3)N3C(=O)CN(CC4CC4)C(=O)[C@@]3(C)[C@H]2C1=O | 1.8% | -6.5 | 17.2% | -2.3% | -1.2 | -2.5%
Cc1cccc(C2(c3cccc(C)c3)CC2C(=O)Nc2ccc([N+](=O)[O-])cc2O)c1 (configuration not stated) | 2.51µM* | -4.2 | u | 17.7% | -6.2 | -5.1%
COc1ccc(C2C(C#N)=C(N)OC(C(C)(C)C)=C2C#N)cc1OC (configuration not stated) | 43.7% | 4.3 | 3.1% | 9.5% | 13.5 | 26.0%
O=C(Cc1ccc(S(=O)(=O)N2CCCCC2)cc1)NCc1ccc(Cl)cc1 | 7.08µM* | 14.9 | -3.2% | 3.1% | 3.8 | 22.1%
O=[N+]([O-])c1ccc(C(=S)N2CCN(c3ccc(F)cc3)CC2)cc1 | -10.3%[7.66 µM] | -5.1 | -1.8%[7.66 µM] | 15.8µM* | -24.7 | 4.2%
Cc1ccc(S(=O)(=O)N2CCCCC2)cc1NC(=O)COC(=O)C1(C)CC1(Cl)Cl (configuration not stated) | 7.94µM* | -0.1 | -7.0% | -1.6% | -2.3 | 9.6%
CCCCN(CCCC)S(=O)(=O)c1ccc(NC(=O)c2ccc([N+](=O)[O-])cc2Cl)cc1 | 3.98µM* | -8.5 | -23.5% | -7.0% | -4.7 | -7.6%
CCn1c(SCc2ccccc2)nnc1C1CCCCC1 | 3.98µM* | 3.8 | 1.2% | 2.4% | 9.6 | 12.6%
CC(=O)c1ccc(N2CCN(c3ncccn3)CC2)c([N+](=O)[O-])c1 | 19.2% | -8.9 | -0.3% | 13.5% | -2.4 | 13.1%
SMILES | GLP-1R inv ag | KCNH2 3.1 block | HEK293 tox | GLS inhibitor | hERG WT inh | GLP-1R agonist
Cc1ccc(NC(=O)CSCc2cnn(-c3ccccc3)c2-n2cccc2)c(Cl)c1 | 10µM* | x | 22.3% | -0.4% | x | x
OCC1(Cc2ccccc2)CCN(Cc2cnc(-c3cccc4ccccc34)nc2)CC1 | 8.91µM* | -5.4 | -17.4% | -1.2% | 2.4 | 15.6%
C=CCNC(=O)C1CC1(c1cccc(C)c1)c1cccc(C)c1 (configuration not stated) | u | -10.0 | -1.6% | 10.6% | -1.9 | 7.8%
Cc1ccc(NC(=O)CSCC(=O)N(C)Cc2ccc(Cl)c(Cl)c2)cc1 | u | -12.2 | -27.4% | 3.0% | -13.6 | 3.2%
Cc1ccc(-c2nc(S(=O)(=O)c3ccc(C)cc3)c(SCC(=O)c3ccccc3)o2)cc1 | u | x | 0.5% | 3.8% | x | x
O=C(CCN1C(=O)/C(=C\c2ccccc2Cl)SC1=S)Nc1cccnc1 | 14.5% | -6.8 | 8.1% | -0.9% | -2.8 | -22.4%
OC(CN1CCCCC1)CN(c1ccccc1)c1ccccc1 (configuration not stated) | u | -183.2* | -29.8% | 24.2% | 38.0 | -6.8%
Cc1cccc(C(=O)N[C@H](C(=O)Nc2cc(S(=O)(=O)N3CCCCC3)ccc2C)C(C)C)c1 | 10µM* | 34.7 | -6.2% | 9.7% | 4.0 | -4.2%
CCOc1ccc(C(=O)c2cn(Cc3ccccc3)c3c(F)cc(F)cc3c2=O)cc1 | u | x | -4.2% | 1.2% | x | x
CCN(c1ccccc1)S(=O)(=O)c1c(-c2ccc(C)cc2)csc1C(=O)OC | u | x | 1.2% | -2.5% | x | x
Cc1ccc(N2C(=O)CSC23C(=O)N(CC(=O)NC2CCCCC2)c2ccccc23)cc1 (configuration not stated) | -3.2% | x | 1.6% | -2.2% | x | 4.8%
O=C1Nc2ccccc2N(O)N1c1ccc(Cl)c(Cl)c1 | -19.9%[7.66 µM] | 2.4 | -0.2%[7.66 µM] | 24.8% | 6.1 | -2.1%
COc1ccc(OC)c(-c2noc(CSc3nnc(Cc4ccccc4)n3-c3cccc(C)c3)n2)c1 | -24.3% | x | -3.0% | -4.3% | x | x
O=C(CN1C(=O)COc2ccc(S(=O)(=O)N3CCCCCC3)cc21)N1CCN(c2ccc(F)cc2)CC1 | u | x | 0.9% | 8.5% | x | 0.0%
O=C(CCN1CCN(C/C=C/c2ccccc2)CC1)Nc1ccccc1F | -34.0% | -101.7* | -15.5% | 0.4% | -49.1 | -0.1%
